# How the values were obtained:
# Experiment in all cases: yeast three-hybrid, YBZ-1, SC-Leu-His + 0.5 mM 3-AT, 4 days
# Settings in all cases: tags: N-Gal4 AD-HA kept; label: inside an RPR1-promoter hybrid RNA with tandem MS2 sites; ssRNA
# PUM1 PUF domain R7-TSV = PUM1 PUF domain R7-TSV (Homo sapiens, UniProt Q14671 828-1176, S1079T;N1080S;E1083V)
# Summary of the method: (§1)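 The interaction score is the logarithmic change in variant frequency from input to selection. It uses log2, with a pseudocount of 1 for absent variants, and frequencies came from PCR-amplified, Illumina-sequenced repeat regions. The libraries were Pumilio-1 PUF domains randomized at the three base-contacting residues per repeat, co-expressed with matching RNA elements in strain YBZ-1 (LexA–MS2 coat fusion, HIS3 reporter). Plating lasted four days on SC-Leu (input) or SC-Leu-His + 0.5 mM 3-AT (selection).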
# PUM1 PUF domain R4-PFA = PUM1 PUF domain R4-PFA (Homo sapiens, UniProt Q14671 828-1176, N971P;H972F;Q975A)
# Summary of the method: as §1
# PUM1 PUF domain R3-FRV = PUM1 PUF domain R3-FRV (Homo sapiens, UniProt Q14671 828-1176, C935F;Q939V)
# Summary of the method: as §1
# PUM1 PUF domain R5-TTR = PUM1 PUF domain R5-TTR (Homo sapiens, UniProt Q14671 828-1176, C1007T;R1008T;Q1011R)
# Summary of the method: as §1
# PUM1 PUF domain R4-GQG = PUM1 PUF domain R4-GQG (Homo sapiens, UniProt Q14671 828-1176, N971G;H972Q;Q975G)
# Summary of the method: as §1
# PUM1 PUF domain R5-RCM = PUM1 PUF domain R5-RCM (Homo sapiens, UniProt Q14671 828-1176, C1007R;R1008C;Q1011M)
# Summary of the method: as §1
# PUM1 PUF domain R6-LFS = target: T1, PUM1 PUF domain R6-LFS (Homo sapiens, UniProt Q14671 828-1176, N1043L;Y1044F;Q1047S)
# T1 sequence: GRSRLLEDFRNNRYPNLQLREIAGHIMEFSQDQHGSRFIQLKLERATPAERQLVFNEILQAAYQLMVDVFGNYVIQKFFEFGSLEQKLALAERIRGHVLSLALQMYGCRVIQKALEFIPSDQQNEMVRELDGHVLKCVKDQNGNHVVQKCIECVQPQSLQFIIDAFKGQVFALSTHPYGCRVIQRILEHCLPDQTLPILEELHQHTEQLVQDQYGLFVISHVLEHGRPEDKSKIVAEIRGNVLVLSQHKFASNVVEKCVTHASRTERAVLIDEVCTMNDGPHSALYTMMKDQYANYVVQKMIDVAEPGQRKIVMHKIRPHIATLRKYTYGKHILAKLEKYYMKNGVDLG
# Summary of the method: as §1
# PUM1 PUF domain R7-HFP = PUM1 PUF domain R7-HFP (Homo sapiens, UniProt Q14671 828-1176, S1079H;N1080F;E1083P)
# Summary of the method: as §1
sequence,measurement,setting,value
GGCUAGAACUAGUGGAUCCCCCGGCGCCCGGCGGCUCGAGCCCGGGUAAGUUUAAAUAGUCUGCAUGCCGCCGGGCGCCAUGCCUGCAGGUCGACUCUAGAAAACAUG,binding signal,PUM1 PUF domain R7-TSV,2.77 log2 enrichment (interaction score)
GGCUAGAACUAGUGGAUCCCCCGGCGCCCGGCGGCUCGAGCCCGGGUAAGUGUACAUAGUCUGCAUGCCGCCGGGCGCCAUGCCUGCAGGUCGACUCUAGAAAACAUG,binding signal,PUM1 PUF domain R4-PFA,3.34 log2 enrichment (interaction score)
GGCUAGAACUAGUGGAUCCCCCGGCGCCCGGCGGCUCGAGCCCGGGUAAGUGUAAUUAGUCUGCAUGCCGCCGGGCGCCAUGCCUGCAGGUCGACUCUAGAAAACAUG,binding signal,PUM1 PUF domain R3-FRV,1.27 log2 enrichment (interaction score)
GGCUAGAACUAGUGGAUCCCCCGGCGCCCGGCGGCUCGAGCCCGGGUAAGUGUUAAUAGUCUGCAUGCCGCCGGGCGCCAUGCCUGCAGGUCGACUCUAGAAAACAUG,binding signal,PUM1 PUF domain R5-TTR,2.44 log2 enrichment (interaction score)
GGCUAGAACUAGUGGAUCCCCCGGCGCCCGGCGGCUCGAGCCCGGGUAAGUGUAUAUAGUCUGCAUGCCGCCGGGCGCCAUGCCUGCAGGUCGACUCUAGAAAACAUG,binding signal,PUM1 PUF domain R4-GQG,2.39 log2 enrichment (interaction score)
same,binding signal,PUM1 PUF domain R4-PFA,4.96 log2 enrichment (interaction score)
GGCUAGAACUAGUGGAUCCCCCGGCGCCCGGCGGCUCGAGCCCGGGUAAGUGUCAAUAGUCUGCAUGCCGCCGGGCGCCAUGCCUGCAGGUCGACUCUAGAAAACAUG,binding signal,PUM1 PUF domain R5-TTR,6.52 log2 enrichment (interaction score)
same,binding signal,PUM1 PUF domain R5-RCM,3.2 log2 enrichment (interaction score)
GGCUAGAACUAGUGGAUCCCCCGGCGCCCGGCGGCUCGAGCCCGGGUAAGUGAAAAUAGUCUGCAUGCCGCCGGGCGCCAUGCCUGCAGGUCGACUCUAGAAAACAUG,binding signal,PUM1 PUF domain R6-LFS,5.7 log2 enrichment (interaction score)
GGCUAGAACUAGUGGAUCCCCCGGCGCCCGGCGGCUCGAGCCCGGGUAAGUCUAAAUAGUCUGCAUGCCGCCGGGCGCCAUGCCUGCAGGUCGACUCUAGAAAACAUG,binding signal,PUM1 PUF domain R7-HFP,4.02 log2 enrichment (interaction score)
